The record followed here is paper PMC7819943, “Rice protein-binding microarrays: a tool to detect cis-acting elements near promoter regions in rice”.

In all, about 35,000 sequences were measured (“fluorescence intensity (a.u.)”: median about 10,000, highest 2% from about 52,000 on). The sample as a whole holds a higher share of the highest values than the screen did.

In the assay the target is T1, OsWOX13 (Oryza sativa, UniProt Q5QMM3 1-267).
T1 sequence: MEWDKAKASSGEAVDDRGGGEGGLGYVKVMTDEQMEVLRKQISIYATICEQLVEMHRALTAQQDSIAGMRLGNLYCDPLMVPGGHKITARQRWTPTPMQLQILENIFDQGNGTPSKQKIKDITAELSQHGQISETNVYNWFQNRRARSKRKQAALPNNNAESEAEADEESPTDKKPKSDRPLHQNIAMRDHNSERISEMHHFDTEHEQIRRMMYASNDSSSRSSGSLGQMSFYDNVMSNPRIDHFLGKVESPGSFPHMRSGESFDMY
The assay can be described thus: protein-binding microarray (RPBM); PBS, 2% BSA, 51.3 ng/ul salmon testes DNA, 50 uM zinc acetate, 200 nM TF, 25 C, 1 h; high values mean tight binding. Particulars: protein: recombinant; tags: N-terminal polyhistidine and DsRed monomer fusion (pET32a); label: CyDye5-dUTP incorporated in the synthesized complementary strand; 3' TTTTT single-stranded linker to array surface; dsDNA, one strand shown. In short, it runs like this:
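Per-feature fluorescence intensity (arbitrary units), read on an Axon 4000B scanner, is the binding signal. Transcription factors carrying an N-terminal polyhistidine tag and DsRed fusion were expressed in E. coli BL21-CodonPlus and purified on Ni–NTA. A custom Agilent array, made double-stranded by primer extension with Cy5-dUTP and blocked with 2% BSA, was incubated with 200 nM protein in PBS, 2% BSA, salmon testes DNA and 50 µM zinc acetate at 25 °C for 1 h and then washed.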
“GTTGTATGATTGACACTAGATCGAGAAAAGGTGCGACAAACGGAGTCACCTAGTGCAG”: the binding signal is 23500 fluorescence intensity (a.u.).

Consider “GACCTTATTTGCATTGATTGACCTTATTTGCATTGATTTTCGGAGTCACCTAGTGCAG”, for which the binding signal was 19600 fluorescence intensity (a.u.).

In the case of “CTGATTGGCCATGAGTCCAGAGATAGCATTGAACACAGGACGGAGTCACCTAGTGCAG”, the binding signal is 32400 fluorescence intensity (a.u.).

Consider “TGATTGTACGTATTCTGATTGATTGCTTATCGATATCTCACGGAGTCACCTAGTGCAG”, for which the binding signal is 26100 fluorescence intensity (a.u.).

In the case of “TAGTCGTGTCAATTTGGAAAATTGGAAAGCCGTGGGGAGACGGAGTCACCTAGTGCAG”, the binding signal was 11400 fluorescence intensity (a.u.).

For the sequence “GATATAATTGGTATTATTACTAGGTTGGTGTGATATCCTACGGAGTCACCTAGTGCAG”, the binding signal was 27400 fluorescence intensity (a.u.).

Take “ACTAGCTAAATTATACCATGTTAACTTATACTATATTAGTCGGAGTCACCTAGTGCAG”: the binding signal is 9700 fluorescence intensity (a.u.).

As for “CATGGACAACAATCATTGCCTGTTACGCGCAAAGTTCTCGCGGAGTCACCTAGTGCAG”, the binding signal is 8490 fluorescence intensity (a.u.).

In the case of “ACCCATCACTAATCAGTAATCACAGTATTACTATTAAATTCGGAGTCACCTAGTGCAG”, the binding signal was 9220 fluorescence intensity (a.u.).

In the case of “GTGCTTTAATCAGTAATTTTGCAATTGCTTTTGAATTTCACGGAGTCACCTAGTGCAG”, the binding signal is 5640 fluorescence intensity (a.u.).

Regarding “CTACTGATTGTATTGATTGGGTAGCTGGATTGAAGTTAATCGGAGTCACCTAGTGCAG”, the binding signal was 57000 fluorescence intensity (a.u.).

As to “TACTGATGAGCCACTGACGGGTGGGGCCAGTTGACTGACACGGAGTCACCTAGTGCAG”, the binding signal was 6930 fluorescence intensity (a.u.).

Regarding “TCTGATTAATTTGACGGCCACAAAATACTTAGTTTGGCAACGGAGTCACCTAGTGCAG”, the binding signal is 65000 fluorescence intensity (a.u.).

On to “TTGAATCAATGACTGATCATTGCCCAGACTGCTATTTTCCCGGAGTCACCTAGTGCAG”, for which the binding signal is 7090 fluorescence intensity (a.u.).

As to “GGATTATCAATCAAGCAAGCAAACAAACACTAAGGAAACCCGGAGTCACCTAGTGCAG”, the binding signal is 15000 fluorescence intensity (a.u.).

For “CTTAATTAACACTCGTAAGATTGACAAATAGTTGAATATCCGGAGTCACCTAGTGCAG”, the binding signal is 60300 fluorescence intensity (a.u.).

Take “AATTATACAATCAATCAAATACTGAAATTTAAAATTGGTACGGAGTCACCTAGTGCAG”: the binding signal is 15800 fluorescence intensity (a.u.).

With “GTTGATGAGAGTGAAATTTGATTGACAAAGGATTGACTGGCGGAGTCACCTAGTGCAG”, the binding signal is 64400 fluorescence intensity (a.u.).

“GATAAATTAATAAAATTATCAAAATTTTATGATTGGTTTACGGAGTCACCTAGTGCAG”: the binding signal is 54900 fluorescence intensity (a.u.).

With “TTCCGGACGTGTGATTGCGATGAGACGTGTTGCAATATCCCGGAGTCACCTAGTGCAG”, the binding signal is 7260 fluorescence intensity (a.u.).

Take “CTAAGCTGTGATTTCTTTTCTTTATGTCACCACCTCCAAACGGAGTCACCTAGTGCAG”: the binding signal is 3460 fluorescence intensity (a.u.).

Consider “ATAATTTGCTAATACTTAATTAATCACGTGTTAATGGATCCGGAGTCACCTAGTGCAG”, for which the binding signal was 36600 fluorescence intensity (a.u.).

On to “CCACCGTGATTTTCGCTCCCATCACCGCGCGAGGACTCCGCGGAGTCACCTAGTGCAG”, for which the binding signal is 3320 fluorescence intensity (a.u.).

As to “GAACTAATCACAAATTTCCACCATACAATGCCGCTGTACTCGGAGTCACCTAGTGCAG”, the binding signal was 13300 fluorescence intensity (a.u.).

“ATTATTGACAAAAGCATCTCGATATCTTATGGATTAATATCGGAGTCACCTAGTGCAG”: the binding signal was 4720 fluorescence intensity (a.u.).

Turning to “CAACTGATTTTATCACGTTCTAAAATATGCCATCATCTTTCGGAGTCACCTAGTGCAG”, the binding signal is 12300 fluorescence intensity (a.u.).

“CCAAACAATTTCAGTTTCATCTAAATTGGAGTGGAGCTGGCGGAGTCACCTAGTGCAG”: the binding signal was 11400 fluorescence intensity (a.u.).

For the sequence “ACCTTTTCCGCGTGTTGTGTCTGTTTGTTGAAGATGAATTCGGAGTCACCTAGTGCAG”, the binding signal is 3280 fluorescence intensity (a.u.).

“TCAAGCTTCTGCAATTTAGTTGATTGATCGAATTAATCAGCGGAGTCACCTAGTGCAG”: the binding signal was 24600 fluorescence intensity (a.u.).

“CTCATGATTTACGGCTGCTGGCCGCCGGGCTATTTAACCACGGAGTCACCTAGTGCAG”: the binding signal is 10900 fluorescence intensity (a.u.).

“GGGTGCTGAAATTGATATACGATCAATTGTTGTCGGTGATCGGAGTCACCTAGTGCAG”: the binding signal was 14000 fluorescence intensity (a.u.).

In the case of “CAGATTAAAATTTCTGCTCAAGCTAGCCATCGATCATCTGCGGAGTCACCTAGTGCAG”, the binding signal is 3930 fluorescence intensity (a.u.).

With “GTAAATATTAATGAATTGCTTGTTTATGTTTAAATAAATGCGGAGTCACCTAGTGCAG”, the binding signal was 4960 fluorescence intensity (a.u.).

As for “CTTGATTAGAATGTTTAATAACTTGTATCCGTCATGCCTGCGGAGTCACCTAGTGCAG”, the binding signal is 60200 fluorescence intensity (a.u.).

“ACATAATTAGTTTATCTCTCCTCAAGCTGGTGCATCTCTCCGGAGTCACCTAGTGCAG”: the binding signal was 31200 fluorescence intensity (a.u.).

Take “GATAGATGATATACCCGTTAACAATGAGACGTTTGTGGAGCGGAGTCACCTAGTGCAG”: the binding signal is 3270 fluorescence intensity (a.u.).

Take “ATACTAATTATACGGTCACACCTATCCGTTGCATGATGCACGGAGTCACCTAGTGCAG”: the binding signal is 21100 fluorescence intensity (a.u.).

Turning to “ATGATATAATTAATTAATTAGCGCGCGGTTCCACCTCCCGCGGAGTCACCTAGTGCAG”, the binding signal was 60200 fluorescence intensity (a.u.).

Regarding “TCTGATTTAACTGCATTGCATTTGTGTCATTGACATGTGGCGGAGTCACCTAGTGCAG”, the binding signal is 42600 fluorescence intensity (a.u.).

With “CAATTGTCCGGATTGAGATATGACTGAAGCGGATGCTGGACGGAGTCACCTAGTGCAG”, the binding signal is 3220 fluorescence intensity (a.u.).

“TTTGGAAATTATCTATGAATTTACCTAGTTTCATCGTCCACGGAGTCACCTAGTGCAG”: the binding signal is 4970 fluorescence intensity (a.u.).

Take “ATTGCGTGCTTGATTAATTAGTTTCTACCAACAATTTCTCCGGAGTCACCTAGTGCAG”: the binding signal is 8110 fluorescence intensity (a.u.).
